Growth data for 40 molecules are collected here from PubChem BioAssay (NCI).

The panel holds about 83,000 compounds, 20% with a hit somewhere; the sample as a whole holds those more often.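 Percent growth is the endpoint: 0 to 100 indicates growth inhibition (40 means 60% inhibition), 0 means no net growth, and negative values indicate cell death.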 Activity calls are given as the source filed them. The calls were made as follows: active = growth percent below 10; inactive = the rest.

The test system of this test is MDA-MB-468 breast. Kind of test: NCI-60 one-dose screen, 48 h (100 = growth as untreated, 0 = no growth, -100 = all killed). The conditions noted are these: 10 µM unless noted.
In the case of `CC1CCc2cc(F)cc3c(=O)c(C(=O)O)cn1c23` (stereo not given), the growth was 109% (inactive). For `C/C(=N\NC(=O)CSc1nc2sc3c(c2c(=O)n1-c1ccccc1)CCC(C)C3)c1ccc(Cl)cc1` (stereo not given) the value was -28% (active); for `CCOC(=O)c1cc2c(n(C)c1=O)-c1cnn(-c3ccc(OC)cc3)c1CC2`, 93.2% (inactive). For `O=C1/C=C/[C@@H](O)[C@@H]2C[C@@H](O)C[C@H]2/C=C/CCC[C@H](C(F)(F)F)O1` the value was -69.1% (active).

With `CCN(C(=O)c1cc2ccccc2[nH]1)[C@H]1CCC[C@@H](NCc2ccc(OC)cc2)C1`, the growth was 80.7% (inactive).

With `C=CCC(OC(C)=O)c1ccc(OC)c(OC)c1` (stereo not given), the growth was 125% (inactive).

`COc1ccc(Cn2cc3c(c2-c2ccccc2)CCCc2cnoc2-3)cc1[N+](=O)[O-]`: the growth was 40.4% (inactive). For `CC(=O)Oc1ccc(/C=N/NC(N)=S)nc1`, the growth was -13.9% (active). For `O=P(O)(O)OCC(O)CO` (stereo not given), the growth was 100% (inactive). Regarding `COc1cc(Cn2cc3c(c2)-c2oncc2CC3)cc(OC)c1OC`, the growth was -17.1% (active). As to `Nc1c(O)c(S(=O)(=O)O)c(O)c2c1C(=O)c1ccccc1C2=O`, the growth is 1.06% (active). The result for `COc1ccc2c(O)c(/C=C3\N=Nc4ncccc43)oc2c1C[C@@H]1CCNC[C@H]1F` reads -52.9% (active); that for `O=C1/C(=C\c2ccc(F)cc2)CN(C(=O)c2ccccc2)C/C1=C\c1ccc(F)cc1`, 5.47% (active); that for `CCOc1ccc(Nc2nc(-c3c(C)nc4ncccn34)cs2)cc1`, 30.2% (inactive). For `COc1ccc(/C=C2\CN(C(=O)C(Cl)Cl)C/C(=C\c3ccc(OC)c(OC)c3)C2=O)cc1OC` the value was -14.2% (active). As to `COc1cc(-c2nc3ccccc3o2)cc(CN2CCCCC2)c1O`, the growth is 67.1% (inactive). The result for `C=C(C)[C@@H]1CC[C@]2(C(=O)NC(C)=O)CC[C@]3(C)[C@H](CC[C@@H]4[C@@]5(C)CCCNC(C)(C)[C@@H]5CC[C@]43C)[C@@H]12` reads -20.3% (active). The result for `O=C1CNCCN1` reads 106% (inactive); that for `COc1ccc(C(=O)c2cc(C(=O)/C=C/c3c(Cl)cccc3Cl)c3cc(C)ccn23)cc1`, 96.1% (inactive).

Turning to `CN(C)c1cccc2c(S(=O)(=O)N[C@H]3CC[C@H]4[C@@H]5CCc6cc(O)ccc6[C@H]5CC[C@]34C)cccc12`, the growth was 34.5% (inactive).

Turning to `C=C1C(=O)O[C@H]2[C@H]1CC/C(COC(=O)CCCCC(=O)OC/C1=C/CC[C@@]3(C)O[C@H]3[C@H]3OC(=O)C(=C)[C@@H]3CC1)=C\CC[C@@]1(C)O[C@@H]21`, the growth was 45.5% (inactive). For the molecule `CC(=O)c1ccc(Nc2nc(NCCO)nc(Nc3ccc(Cl)cc3)n2)cc1`, the growth is 65.7% (inactive).

For the molecule `c1ccc(-c2cn3ccnc3c(-c3ccc4ncn(C5CCCCC5)c4c3)n2)cc1`, the growth is 45.6% (inactive). Consider `NS(=O)(=O)Oc1ccc(NC(=O)C2CCCCCC2)cc1`, for which the growth is 109% (inactive). For `N#Cc1c(N)nc(NCCO)nc1-c1ccc(F)cc1` the value was 102% (inactive). The result for `COc1ccc(/C=C2\C(=O)N(C(=O)c3csc(NC(C)=O)n3)N=C2C)cc1` reads 112% (inactive).

With `CC(C)(C)OC(=O)CN1CCc2c(sc3ncnc(N/N=C/c4cccc5ccccc45)c23)C1`, the growth is 34.3% (inactive).

Regarding `CN(C)CCNC(=O)c1ccc(-c2nc3ccc4[nH]ncc4c3c3c2CCC3)cc1`, the growth was -55.3% (active). The result for `O=C(c1nn(-c2ccc(Cl)cc2)cc1O)n1nc(C(F)(F)F)cc1-c1ccccc1` reads 32.8% (inactive); that for `C(=N/Nc1ncnc2nc[nH]c12)/c1ccccn1`, -27.3% (active). As for `CN(C)c1ccc(N2Cc3ccccc3OC3=C2C(=O)c2c(O)ccc(O)c2C3=O)cn1`, the growth was -59.4% (active). Regarding `C[C@]12CC[C@H](O)CC1=CC[C@@H]1[C@@H]2CC[C@]2(C)C(c3cccnc3)=CC[C@@H]12`, the growth is 15.2% (inactive).

For `COc1ccc(/C(C)=C(\c2ccc(Cl)cc2)c2ccc(OCCN3CCCC3)cc2)cc1`, the growth was 57.8% (inactive).

Take `COCCOc1ccc2ncc(C#Cc3cncc(C(=O)Nc4ccc(CN5CCN(C)CC5)c(C(F)(F)F)c4)c3)n2n1`: the growth is 7.9% (active). On to `Cc1cc2c(-c3nc4ccccn4c3Nc3cccc4ccccc34)c(O)c(O)cc2c(O)c1-c1c(C)cc2c(-c3nc4ccccn4c3Nc3cccc4ccccc34)c(O)c(O)cc2c1O`, for which the growth is 17.4% (inactive). For `C/C(=C\c1cnc(C)s1)[C@@H]1C[C@@H]2O[C@@H]2CCC[C@H](C)[C@H](O)[C@@H](C)C(=O)C(C)(C)[C@@H](O)CC(=O)O1` the value was 43.4% (inactive); for `COc1ccc2c(c1)sc1nc(-c3ccccc3)c(-c3cccc4ccccc34)n12`, 11.5% (inactive).

As for `COc1cc(/C=C2\SC(=O)NC2=O)ccc1OCC(=O)Nc1ccc(C(=O)/C=C/c2cc3ccccc3nc2Cl)cc1`, the growth was 61.4% (inactive).

Turning to `CCOC(=O)c1cc(C(=O)c2cc(OC)cc(OC)c2)n2ncc3ccccc3c12`, the growth was 8.22% (active). For the molecule `COc1ccc(OCC(=O)OC(C)C)cc1`, the growth was 84.3% (inactive).
